{"source": "the supplement of paper PMC10515830", "note": "Where a name gives a salt, the structure may show the parent alone."}
{"tested_on": "Danio rerio larvae (5 dpf)", "assay": "difference in habituation to acoustic stimuli vs DMSO (percentage points); higher = more habituation than DMSO", "settings": "10 µM; exposure time 6 h", "method_in_brief": "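Wild-type 5 dpf zebrafish larvae in 96-well plates were given 100 µL egg water containing library compound at 10 µM final for 6 h. After 3 h of exposure, plates at 28.5 ℃ were photographed every 6 s during a 3-h programme of moving lines and 100 ms, 400Hz tones. Z-LaP Tracker (a DeepLabCut model) quantified each behaviour, averaged over 48 larvae per compound. Values are the compound mean minus the DMSO-vehicle control, in percentage points.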"}
{"smiles": "COc1cc(Cc2cnc(N)nc2N)cc(OC)c1OC", "note": "[Trimethoprim]", "difference in habituation to acoustic stimuli": -7.9}
{"smiles": "C=CC[N+]1([C@H]2C[C@H]3[C@@H]4CC[C@H]5C[C@H](O)[C@@H](N6CCOCC6)C[C@]5(C)[C@H]4CC[C@]3(C)[C@H]2OC(C)=O)CCCC1", "note": "[Rocuronium (bromide)]", "difference in habituation to acoustic stimuli": 4.51}
{"smiles": "CCOc1ccc2ccccc2c1C(=O)N[C@@H]1C(=O)N2[C@@H]1SC(C)(C)[C@@H]2C(=O)O", "note": "[Nafcillin (sodium salt hydrate)]", "difference in habituation to acoustic stimuli": -2.07}
{"smiles": "CN1C(C(=O)Nc2ccccn2)=C(O)c2ccccc2S1(=O)=O", "note": "[Piroxicam]", "difference in habituation to acoustic stimuli": -1.73}
{"smiles": "CC(=O)O[C@H]1C[C@@H]2CC[C@@H]3[C@H](CC[C@@]4(C)[C@H]3C[C@H]([N+]3(C)CCCCC3)[C@@H]4OC(C)=O)[C@@]2(C)C[C@@H]1N1CCCCC1", "note": "[Vecuronium (bromide)]", "difference in habituation to acoustic stimuli": 3.25}
{"smiles": "O=C1[C@@H]2[C@H]3CC[C@H](C3)[C@@H]2C(=O)N1C[C@@H]1CCCC[C@H]1CN1CCN(c2nsc3ccccc23)CC1", "note": "[Lurasidone]", "difference in habituation to acoustic stimuli": -11.8}
{"smiles": "CC(=O)CCCCn1c(=O)c2c(ncn2C)n(C)c1=O", "note": "[Pentoxifylline]", "difference in habituation to acoustic stimuli": 4.08}
{"smiles": "CNS(=O)(=O)CCc1ccc2[nH]cc(C3CCN(C)CC3)c2c1", "note": "[Naratriptan (hydrochloride)]", "difference in habituation to acoustic stimuli": 7.18}
{"smiles": "C[C@]12C=CC(=O)C=C1CC[C@@H]1[C@@H]2[C@@H](O)C[C@@]2(C)[C@H]1CC[C@]2(O)C(=O)CO", "note": "[Prednisolone]", "difference in habituation to acoustic stimuli": 0.15}
{"smiles": "CN(C)CCC(c1ccc(Cl)cc1)c1ccccn1", "note": "(configuration not stated) [Chlorpheniramine (maleate)]", "difference in habituation to acoustic stimuli": -6.14}
{"smiles": "COc1ccc2c(c1)c(CC(=O)O)c(C)n2C(=O)c1ccc(Cl)cc1", "note": "[Indomethacin]", "difference in habituation to acoustic stimuli": 6.54}
{"smiles": "COc1ccc(C(=O)CC(=O)c2ccc(C(C)(C)C)cc2)cc1", "note": "[Avobenzone]", "difference in habituation to acoustic stimuli": 4.35}
{"smiles": "Cc1cc(C(C)(C)C)c(O)c(C)c1CC1=NCCN1", "note": "[Oxymetazoline (hydrochloride)]", "difference in habituation to acoustic stimuli": 6.77}
{"smiles": "N[C@@H]1CCCCN(c2c(F)cc3c(=O)c(C(=O)O)cn(C4CC4)c3c2Cl)C1", "note": "[Besifloxacin (hydrochloride)]", "difference in habituation to acoustic stimuli": -5.08}
{"smiles": "Cc1ccccc1N1C(=O)c2cc(S(N)(=O)=O)c(Cl)cc2NC1C", "note": "(configuration not stated) [Metolazone]", "difference in habituation to acoustic stimuli": 0.578}
{"smiles": "CNCc1ccc(-c2[nH]c3cc(F)cc4c3c2CCNC4=O)cc1", "note": "[Rucaparib]", "difference in habituation to acoustic stimuli": 15.7}
{"smiles": "Nc1nc(F)nc2c1ncn2[C@@H]1O[C@H](COP(=O)(O)O)[C@@H](O)[C@@H]1O", "note": "[Fludarabine Phosphate]", "difference in habituation to acoustic stimuli": -5.41}
{"smiles": "C=C[C@H]1CN2CC[C@H]1C[C@H]2[C@H](O)c1ccnc2ccc(OC)cc12", "note": "[Quinine]", "difference in habituation to acoustic stimuli": 0.181}
{"smiles": "O=c1[nH]cc(F)c(=O)[nH]1", "note": "[5-Fluorouracil]", "difference in habituation to acoustic stimuli": 0.939}
{"smiles": "CCCN(CCc1cccs1)[C@H]1CCc2c(O)cccc2C1", "note": "[Rotigotine]", "difference in habituation to acoustic stimuli": -14.4}
{"smiles": "CN(C)C(=O)c1cc2cnc(Nc3ccc(N4CCNCC4)cn3)nc2n1C1CCCC1", "difference in habituation to acoustic stimuli": -2.12}
{"smiles": "OCCN(CCO)c1nc(N2CCCCC2)c2nc(N(CCO)CCO)nc(N3CCCCC3)c2n1", "note": "[Dipyridamole]", "difference in habituation to acoustic stimuli": -3.82}
{"smiles": "COc1ccc(C[C@@H](C)NC[C@H](O)c2ccc(O)c(NC=O)c2)cc1", "note": "[Arformoterol (tartrate)]", "difference in habituation to acoustic stimuli": -7.89}
{"smiles": "O=C(O)COCCN1CCN(C(c2ccccc2)c2ccc(Cl)cc2)CC1", "note": "(configuration not stated) [Cetirizine (hydrochloride)]", "difference in habituation to acoustic stimuli": -2.99}
{"smiles": "CC1(C)C[C@@H]1C(=O)N/C(=C\\CCCCSC[C@H](N)C(=O)O)C(=O)O", "note": "[Cilastatin]", "difference in habituation to acoustic stimuli": -6.5}
{"smiles": "CNCCC=C1c2ccccc2CCc2ccccc21", "note": "[Nortriptyline (hydrochloride)]", "difference in habituation to acoustic stimuli": -3.34}
{"smiles": "CC(=O)OCC(=O)[C@@]1(OC(C)=O)[C@@H](C)C[C@H]2[C@@H]3C[C@H](F)C4=CC(=O)C=C[C@]4(C)[C@@]3(F)[C@@H](O)C[C@@]21C", "note": "[Diflorasone Diacetate]", "difference in habituation to acoustic stimuli": -1.12}
{"smiles": "CC(=O)OCC(CCn1cnc2cnc(N)nc21)COC(C)=O", "note": "[Famciclovir]", "difference in habituation to acoustic stimuli": 0.929}
{"smiles": "COc1cc(CNC(=O)CCCC/C=C/C(C)C)ccc1O", "note": "[Capsaicin]", "difference in habituation to acoustic stimuli": -0.624}
{"smiles": "CN(C)C/C=C/C(=O)Nc1cc2c(Nc3ccc(F)c(Cl)c3)ncnc2cc1O[C@H]1CCOC1", "note": "[Afatinib (maleate)]", "difference in habituation to acoustic stimuli": 5.63}
{"smiles": "COc1ccc(CC(C)NCC(O)c2ccc(O)c(NC=O)c2)cc1", "note": "(configuration not stated) [Formoterol (hemifumarate hydrate)]", "difference in habituation to acoustic stimuli": -7.8}
{"smiles": "OC[C@H]1NC[C@H](O)[C@@H](O)[C@H]1O", "note": "[1-Deoxygalactonojirimycin (hydrochloride)]", "difference in habituation to acoustic stimuli": 3.98}
